Measurements published in PubChem BioAssay AID624416 (The Scripps Research Institute Molecular Screening Center, 2012).
Hit rate of the full screen: of about 360,000 compounds, about 1,500 (0.42%) were called active. The full list was thinned out, with actives kept by preference. Unmarked numbers belong to inactive results. Cut-off read from the data, not from the text of the source: active = inhibition above about 8.5%; inactive = the rest.

system: HIV-1 gp120 / PG9 antibody interaction; assay: small molecules engaging PG9 antibody – biochemical, TR-FRET, primary screen (AID 624416); details: TR-FRET gp120-PG9 antibody binding; at 6.7 µM; hits give high values

Compared with CCN(CC)C(=O)c1ccc(NC(=O)c2cc(-n3cnnc3)ccc2Cl)cc1, CC(=O)Nc1ccc(C(=O)C(Cc2ccccc2)N(C)C)cc1 (stereo not given) is lower in inhibition: -0.62% for the first, -2.82% for the second.

Going from O=C1NC(=O)C(CCc2ccccn2)(Cc2cccc(Cl)c2Cl)C(=O)N1c1ccc(Br)cc1 (stereo not given) to Cc1cc2ccccn2c1C(C[N+](=O)[O-])c1c(F)cccc1Cl (stereo not given), the inhibition rises from -0.96% to 1.04%.

First: CN1CCN(Cc2ccccc2C(F)(F)F)CC1
Second: COc1ccc(C2C=C(C)Oc3c2c(=O)oc2ccccc32)cc1OC (stereo not given)
The inhibition of the first is higher: 1.87% for the first, 0.19% for the second.

Going from CCNc1nc2[nH]c(=O)c3c(c2s1)OC(N)=C(C#N)C3c1cccs1 (stereo not given) to C[C@]12CCCCC1=CC(=O)C1C2CC[C@@]2(C)C1C[C@@H](F)[C@@H]2O (stereo not given in full), the inhibition rises from -1.83% to 0.27%.

CCN(CC)C(=O)c1ccc(NC(=O)c2sccc2-c2ccccc2)cc1 was tested, and the inhibition was 9.48% (active).
N#CC1=C(N)Oc2c(c(=O)oc3ccccc23)C1c1ccccc1OC(=O)c1cccs1 (stereo not given) was tested, and the inhibition was 11% (active).
